According to PubChem BioAssay (NCATS):
“And” between values parts separate entries of the source, which are not always exact repeats. Equal values may be shown once. Records with an inconclusive call do not appear. The source made the active and inactive calls. Unless noted, the call rests on the fitted dose curve; in most records, active means well fitted curve in the direction sought with a large enough effect; inconclusive means small, poorly fitted or top-dose-only effect, or another doubt; inactive means no such curve, though single readings can be large; an effect the other way counts as inactive or inconclusive.

Columns and labels:
[1] = target: T1, Tyrosine-protein phosphatase non-receptor type substrate 1 (Homo sapiens) + Leukocyte surface antigen CD47 (Homo sapiens) (UniProt P78324+Q08722); assay: CD47-SIRPalpha protein protein interaction - LANCE assay qHTS validation (AID 1347057; active means well fitted curve in the direction sought with a large enough effect in the signal ratio, with a control signal flat, not every such curve was filed as active; the % refers to the signal ratio; further: series mostly up to about 38 µM)
In short: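 Inhibition of soluble CD47/SIRPalpha ectodomain association by titrated compounds, measured as 665/615 nm time-resolved FRET ratio after sequential 30 min room-temperature incubations.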

[2] = target: T1, Tyrosine-protein phosphatase non-receptor type substrate 1 (Homo sapiens) + Leukocyte surface antigen CD47 (Homo sapiens); assay: CD47-SIRPalpha protein protein interaction - HTRF assay qHTS validation (AID 1347058; active means well fitted curve in the direction sought with a large enough effect in the signal ratio, not every such curve was filed as active; the % refers to the signal ratio; further: series mostly up to about 38 µM)
In short: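 Soluble extracellular domains (6His-CD47, Avi-tag-biotinylated SIRPalpha) in PBS pH 7.4 with 0.05% IGEPAL CA-630. Compounds were preincubated 30 min at RT with CD47 and anti-His-Eu, then SIRPalpha and SAV-XL665 were added. TR-FRET 665/615 ratio.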

[3] = target: T1, Tyrosine-protein phosphatase non-receptor type substrate 1 (Homo sapiens) + Leukocyte surface antigen CD47 (Homo sapiens); assay: CD47-SIRPalpha protein protein interaction - Alpha assay qHTS validation (AID 1347059);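 further: bead proximity luminescence from CD47 binding SIRPalpha after compound preincubation with SIRPalpha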
In short: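 In PBS (pH 7.4) with 0.05% IGEPAL CA-630, compound is preincubated with biotin-Avi-SIRPalpha ectodomain before His-CD47 ectodomain and affinity beads are added. Light-protected room-temperature incubations; AlphaScreen readout.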

[4] = target: Parathyroid hormone/parathyroid hormone-related peptide receptor (Homo sapiens) (UniProt Q03431); assay: qHTS for PTHR1 Agonists: Optimization Screen against the NCGC LOPAC library (AID 1347079);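 further: GloSensor cAMP luminescence in HEK-293 GP2 cells expressing human PTHR1 with IBMX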
In short: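 Signal increase flags agonism. GP2 cells, derived from HEK-293, express human PTHR1 and a GloSensor cAMP construct.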

[5] = qHTS of pediatric cancer cell lines to identify multiple opportunities for drug repurposing: Primary screen for TC32 cells (AID 1347089); further: nearly all actives have a fitted effect of over 60% in size; further: potency means the concentration at half of the fitted maximal effect
In short: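 In the primary qHTS, MIPE compounds were tested at 11 concentrations (0.78 nM to 46 µM) and NPC compounds at 8 (0.59 nM to 46 µM) on TC32 cells for 48 h. CellTiter-Glo luminescence gave viability.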

[6] = qHTS of pediatric cancer cell lines to identify multiple opportunities for drug repurposing: Primary screen for DAOY cells (AID 1347090); further: nearly all actives have a fitted effect of over 55% in size; further: potency means the concentration at half of the fitted maximal effect
In short: (§1)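 Eight- or eleven-point concentration series, 48 h treatment at 37 degrees C in growth media; readout CellTiter-Glo luminescence. Potency and efficacy were taken from the concentration-response curves.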

[7] = qHTS of pediatric cancer cell lines to identify multiple opportunities for drug repurposing: Primary screen for SJ-GBM2 cells (AID 1347091); further: potency means the concentration at half of the fitted maximal effect
In short: as §1

[8] = qHTS of pediatric cancer cell lines to identify multiple opportunities for drug repurposing: Primary screen for A673 cells (AID 1347092); further: nearly all actives have a fitted effect of over 45% in size; further: potency means the concentration at half of the fitted maximal effect
In short: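 48 h compound exposure, A673, 500-1,000 cells/well, 37 degrees C/5% CO2. MIPE: 11-point, 0.78 nM-46 µM; NPC: 8-point, 0.59 nM-46 µM (final). Readout CellTiter-Glo luminescence after 15 min RT.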

[9] = qHTS of pediatric cancer cell lines to identify multiple opportunities for drug repurposing: Primary screen for SK-N-MC cells (AID 1347093); further: potency means the concentration at half of the fitted maximal effect
In short: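 Metabolically active cells were quantified by ATP-dependent luminescence (CellTiter-Glo, 15 min at room temperature) following 48 h treatment. Cells had been plated at 500-1,000 per well and settled for 5 h beforehand.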

[10] = qHTS of pediatric cancer cell lines to identify multiple opportunities for drug repurposing: Primary screen for BT-37 cells (AID 1347094); further: potency means the concentration at half of the fitted maximal effect
In short: (§2)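 Readout: CellTiter-Glo luminescence, 48 h treatment. Controls DMSO (neutral) and bortezomib 2.3 µM final (positive). Potency and efficacy taken from primary-screen concentration-response curves.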

[11] = qHTS of pediatric cancer cell lines to identify multiple opportunities for drug repurposing: Primary screen for SK-N-SH cells (AID 1347098); further: nearly all actives have a fitted effect of over 65% in size; further: potency means the concentration at half of the fitted maximal effect
In short: (§3)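 Cells (500-1,000/well) rested 5 h, then received compounds for 48 h; metabolically active cells were measured by CellTiter-Glo luminescence. Final concentrations spanned up to 46 µM (MIPE, 11-point) or 0.59 nM-46 µM (NPC, 8-point) in primary screens, 11-point in follow-ups.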

[12] = qHTS of pediatric cancer cell lines to identify multiple opportunities for drug repurposing: Primary screen for NB1643 cells (AID 1347099); further: nearly all actives have a fitted effect of over 50% in size; further: potency means the concentration at half of the fitted maximal effect
In short: as §2

[13] = qHTS of pediatric cancer cell lines to identify multiple opportunities for drug repurposing: Primary screen for LAN-5 cells (AID 1347100); further: potency means the concentration at half of the fitted maximal effect
In short: (§4)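 Cells (500-1,000/well) in growth media were settled 5 h at 37 degrees C, then given compounds for 48 h. Viability was read as CellTiter-Glo luminescence. Primary runs used MIPE at 11 points (0.78 nM-46 µM) and NPC at 8 points (0.59 nM-46 µM); follow-ups used 11 points.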

[14] = qHTS of pediatric cancer cell lines to identify multiple opportunities for drug repurposing: Primary screen for BT-12 cells (AID 1347101); further: nearly all actives have a fitted effect of over 25% in size; further: potency means the concentration at half of the fitted maximal effect
In short: as §3

[15] = qHTS of pediatric cancer cell lines to identify multiple opportunities for drug repurposing: Primary screen for Rh18 cells (AID 1347102); further: nearly all actives have a fitted effect of over 65% in size; further: potency means the concentration at half of the fitted maximal effect
In short: as §4

[16] = qHTS of pediatric cancer cell lines to identify multiple opportunities for drug repurposing: Primary screen for OHS-50 cells (AID 1347103); further: nearly all actives have a fitted effect of over 40% in size; further: potency means the concentration at half of the fitted maximal effect
In short: as §3

[17] = qHTS of pediatric cancer cell lines to identify multiple opportunities for drug repurposing: Primary screen for RD cells (AID 1347104); further: nearly all actives have a fitted effect of over 55% in size; further: potency means the concentration at half of the fitted maximal effect
In short: as §2

[18] = qHTS of pediatric cancer cell lines to identify multiple opportunities for drug repurposing: Primary screen for U-2 OS cells (AID 1347096); further: nearly all actives have a fitted effect of over 50% in size; further: potency means the concentration at half of the fitted maximal effect
In short: as §4

[19] = qHTS of pediatric cancer cell lines to identify multiple opportunities for drug repurposing: Primary screen for NB-EBc1 cells (AID 1347095); further: potency means the concentration at half of the fitted maximal effect
In short: as §2

[20] = qHTS of pediatric cancer cell lines to identify multiple opportunities for drug repurposing: Primary screen for Saos-2 cells (AID 1347097); further: nearly all actives have a fitted effect of over 40% in size; further: potency means the concentration at half of the fitted maximal effect
In short: as §2

Measured: Potency

T1 sequence (P78324 whole entry, looked up, the tested form may be a part): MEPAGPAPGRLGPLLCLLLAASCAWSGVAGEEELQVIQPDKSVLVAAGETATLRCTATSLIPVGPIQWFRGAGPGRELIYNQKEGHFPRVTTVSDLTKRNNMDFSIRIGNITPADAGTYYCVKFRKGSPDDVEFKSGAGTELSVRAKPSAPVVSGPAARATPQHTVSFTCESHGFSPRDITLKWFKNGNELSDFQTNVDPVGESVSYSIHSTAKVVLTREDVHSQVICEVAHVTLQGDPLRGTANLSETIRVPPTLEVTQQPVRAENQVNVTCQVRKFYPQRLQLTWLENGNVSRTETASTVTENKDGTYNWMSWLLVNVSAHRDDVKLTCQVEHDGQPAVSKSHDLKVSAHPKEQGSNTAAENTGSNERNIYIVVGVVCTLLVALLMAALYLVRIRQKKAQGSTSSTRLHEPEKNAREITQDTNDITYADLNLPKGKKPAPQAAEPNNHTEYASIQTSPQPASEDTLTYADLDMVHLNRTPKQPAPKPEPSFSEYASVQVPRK
T1 sequence (Q08722 whole entry, looked up, the tested form may be a part): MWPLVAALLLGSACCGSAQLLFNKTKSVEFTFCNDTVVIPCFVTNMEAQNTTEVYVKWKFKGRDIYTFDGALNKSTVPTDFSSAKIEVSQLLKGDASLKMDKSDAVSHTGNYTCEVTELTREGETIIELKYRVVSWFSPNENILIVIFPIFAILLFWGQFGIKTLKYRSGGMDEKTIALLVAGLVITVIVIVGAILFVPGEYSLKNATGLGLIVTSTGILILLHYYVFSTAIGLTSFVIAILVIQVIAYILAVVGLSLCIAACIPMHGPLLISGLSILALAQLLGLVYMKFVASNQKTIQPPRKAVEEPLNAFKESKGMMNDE
Parathyroid hormone/parathyroid hormone-related peptide receptor (Homo sapiens), sequence (Q03431 whole entry, looked up): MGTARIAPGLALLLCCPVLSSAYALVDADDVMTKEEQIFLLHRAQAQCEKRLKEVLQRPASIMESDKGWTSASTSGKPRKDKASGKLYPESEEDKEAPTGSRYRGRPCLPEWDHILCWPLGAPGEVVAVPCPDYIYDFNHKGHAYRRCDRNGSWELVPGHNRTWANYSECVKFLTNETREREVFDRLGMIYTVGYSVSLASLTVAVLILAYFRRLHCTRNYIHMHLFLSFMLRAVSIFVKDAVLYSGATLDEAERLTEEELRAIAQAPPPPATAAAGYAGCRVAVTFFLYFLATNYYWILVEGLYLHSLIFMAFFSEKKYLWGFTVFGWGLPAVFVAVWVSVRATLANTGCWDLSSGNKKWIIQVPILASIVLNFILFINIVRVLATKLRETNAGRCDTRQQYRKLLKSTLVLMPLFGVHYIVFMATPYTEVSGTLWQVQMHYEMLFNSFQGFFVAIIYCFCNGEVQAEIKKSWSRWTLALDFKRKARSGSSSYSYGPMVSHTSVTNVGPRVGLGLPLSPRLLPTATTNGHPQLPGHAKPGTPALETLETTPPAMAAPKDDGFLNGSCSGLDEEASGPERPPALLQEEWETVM

COc1cc2nc(N3CCCN(C)CC3)nc(NC3CCN(Cc4ccccc4)CC3)c2cc1OC
active: [5] 20.8 µM | [6] 18.7 µM | [7] 14.8 µM | [8] 3.72 µM | [9] 6.62 µM | [10] 13.7 µM | [11] 9.61 µM | [12] 9.35 µM | [13] 8.33 µM | [14] 10.9 µM | [15] 9.35 µM | [16] 8.63 µM | [17] 8.33 µM
inactive: [1] | [2] | [3] | [4]

CCCCS(=N)(=O)CCC(N)C(=O)O (configuration not stated)
active: [8] 23.5 µM
not listed: [5] | [9] | [11] | [19] | [20]
inactive: all other assays above

CCN(CC)CCn1c(=O)c(Cc2ccc(OC)cc2)nc2ccccc21
not listed: [2] | [20]
inactive: all other assays above

NC(=O)c1ccc2[nH]ccc2c1
not listed: [16] | [20]
inactive: all other assays above

CCN1CCCC1CNC(=O)c1cc(S(N)(=O)=O)ccc1OC (configuration not stated)
not listed: [17]
inactive: all other assays above

CC(C)OC(=O)C(C(=O)OC(C)C)=C1SC=CS1
not listed: [1] | [2] | [3] | [4] | [16]
inactive: all other assays above

CCCc1cc(C(N)=S)ccn1
not listed: [1] | [2] | [3] | [4] | [16] | [17] | [19] | [20]
inactive: all other assays above

CC1=NN(c2ccccc2)C(=O)C1
not listed: [1] | [2] | [3] | [4] | [17] | [19] | [20]
inactive: all other assays above

CCOC(=O)c1ccc(C#Cc2ccc3c(c2)C(C)(C)CCS3)nc1
active: [8] 23.5 µM | [9] 18.7 µM | [16] 777 nM and 54.4 nM
not listed: [1] | [2] | [3] | [4] | [13] | [20]
inactive: all other assays above

COC(=O)Nc1nc2ccc(Sc3ccccc3)cc2[nH]1
inactive: [11]
active: [5] 1.33 µM and 2.62 µM | [6] 1.06 µM | [7] 0.833 µM | [8] 1.06 µM and 935 nM | [9] 841 nM and 590 nM | [10] 1.74 µM and 3.06 µM | [18] 13.3 µM | [20] 841 nM and 2.35 µM | [13] 1.32 µM | [14] 1.74 µM and 4.32 µM

Cc1noc(NS(=O)(=O)c2ccc(N)cc2)c1C
not listed: [1] | [2] | [3] | [4] | [19]
inactive: all other assays above

CCc1cc(C(N)=S)ccn1
not listed: [1] | [2] | [3] | [4] | [16]
inactive: all other assays above

CN1CCN(c2c(F)cc3c(=O)c(C(=O)O)cn4c3c2OCN4C)CC1
not listed: [1] | [2] | [3] | [4] | [10] | [17]
inactive: all other assays above

CCCOc1ccc(C(=O)OCCN(CC)CC)cc1N
not listed: [1] | [2] | [3] | [4] | [17] | [19]
inactive: all other assays above

Nc1nc(=S)c2[nH]cnc2[nH]1
active: [5] 3.33 µM | [6] 2.11 µM and 1.87 µM | [7] 0.935 µM | [8] 841 nM and 743 nM | [9] 2.99 µM and 1.66 µM | [19] 0.743 µM | [18] 1.68 µM and 2.35 µM | [20] 7.5 µM and 4.69 µM | [11] 6.87 µM and 5.41 µM | [12] 2.99 µM and 3.32 µM | [13] 2.35 µM | [14] 8.71 µM and 7.69 µM | [15] 13.3 µM

CCOC(=O)c1ccc(OC(=O)CCCCCN=C(N)N)cc1
not listed: [1] | [2] | [3] | [4] | [20]
inactive: all other assays above

NCCCC(O)(P(=O)(O)O)P(=O)(O)O
not listed: [1] | [2] | [3] | [4] | [10]
inactive: all other assays above

C[C@@H]1C[C@H]2[C@@H]3CCC4=CC(=O)C=C[C@]4(C)[C@@]3(Cl)[C@@H](O)C[C@]2(C)[C@@]1(OC(=O)c1ccco1)C(=O)CCl
active: [6] 18.7 µM | [7] 9.35 µM | [8] 0.59 µM | [9] 2.96 µM | [10] 21.7 µM | [19] 11.8 µM | [18] 14.8 µM | [11] 19.2 µM | [12] 2.64 µM | [13] 10.5 µM | [14] 27.6 µM and 9.68 µM | [17] 8.33 µM
inactive: [5]

OC(Cn1cncn1)(Cn1cncn1)c1ccc(F)cc1F
not listed: [1] | [2] | [3] | [4] | [20]
inactive: all other assays above

CN1CCN(c2c(F)cc3c(=O)c(C(=O)O)cn(CCF)c3c2F)CC1
not listed: [1] | [2] | [3] | [4] | [16] | [17] | [19] | [20]
inactive: all other assays above

COC(=O)Nc1nc2ccc(S(=O)c3ccccc3)cc2[nH]1 (configuration not stated)
active: [5] 1.18 µM | [6] 841 nM and 14.8 µM | [7] 596 nM and 14.8 µM | [8] 841 nM and 9.35 µM | [9] 376 nM and 8.33 µM | [10] 1.55 µM | [20] 8.33 µM | [11] 1.54 µM and 19.2 µM | [13] 944 nM and 11.8 µM | [14] 2.46 µM | [16] 1.1 µM and 24.3 µM

CC(C)OC(=O)OCOP(=O)(CO[C@H](C)Cn1cnc2c(N)ncnc21)OCOC(=O)OC(C)C
active: [9] 11.8 µM and 15 µM
inactive: [5] | [6] | [7] | [8] | [10] | [18] | [12] | [13] | [15]

Nc1nc(N)nc(-c2cc(Cl)ccc2Cl)n1
not listed: [1] | [2] | [3] | [4] | [20]
inactive: all other assays above

CCN[C@H]1C[C@H](C)S(=O)(=O)c2sc(S(N)(=O)=O)cc21
not listed: [1] | [2] | [3] | [4] | [10]
inactive: all other assays above

N[C@@H](C(=O)N[C@@H]1C(=O)N2C(C(=O)O)=C(Cl)CS[C@H]12)c1ccccc1
not listed: [1] | [2] | [3] | [4] | [10] | [16]
inactive: all other assays above

S=P(N1CC1)(N1CC1)N1CC1
active: [8] 23.5 µM | [9] 3.72 µM | [19] 1.05 µM | [12] 0.0935 µM | [13] 18.7 µM
inactive: [5] | [6] | [7] | [18] | [11] | [14] | [15] | [17]

CC(=O)[C@H]1CC[C@H]2[C@@H]3CC=C4C[C@@H](O)CC[C@]4(C)[C@H]3CC[C@]12C
not listed: [1] | [2] | [3] | [4] | [11] | [16] | [20]
inactive: all other assays above

Cn1nnc2c(C(N)=O)ncn2c1=O
not listed: [1] | [2] | [3] | [4] | [16] | [17] | [19]
inactive: all other assays above
